The values that follow come from PubChem BioAssay (NCATS).

A short description of experiment [1]: AP1 Signaling Pathway (AID 357).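 Also: ME-180 reporter cells stimulated with EGF at its EC50 level; % is scaled to controls: 0 for no effect and ±100 for the full control effect.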 Conditions: ME-180 AP-1-bla reporter, EGF-induced, beta-lactamase ratio, 5 h. An outline of the steps: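 Titration-series screen for positive or negative modulators of EC50 EGF-induced signaling in ME-180 cells carrying an AP-1-driven beta-lactamase reporter. After 5 hours at 37 degrees Celsius, CCF4 460nm/530nm emission ratio gave %Activity; AC50 values derived.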

In experiment [2] the target is Cytochrome P450 1A2 (Homo sapiens) (UniProt P05177). In words: p450-cyp1a2 (AID 410; calls by dose curve; also: potency is read from the fitted curve at half-maximal effect;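 as to activity change, negative = inhibition: -100% = full effect of reference inhibitor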). Conditions: recombinant CYP1A2, luciferin-ME demethylation, luminescence; series mostly up to 25.6 µM. An outline of the steps: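 O-Demethylation of luciferin 6' methyl ether by human CYP1A2 is monitored as luciferase luminescence. Substrate sits at Km (100uM); enzyme is 20nM. Values are scaled to 57 uM furafylline as maximal inhibition.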
Chain of Cytochrome P450 1A2 (Homo sapiens) (P05177 whole entry, looked up): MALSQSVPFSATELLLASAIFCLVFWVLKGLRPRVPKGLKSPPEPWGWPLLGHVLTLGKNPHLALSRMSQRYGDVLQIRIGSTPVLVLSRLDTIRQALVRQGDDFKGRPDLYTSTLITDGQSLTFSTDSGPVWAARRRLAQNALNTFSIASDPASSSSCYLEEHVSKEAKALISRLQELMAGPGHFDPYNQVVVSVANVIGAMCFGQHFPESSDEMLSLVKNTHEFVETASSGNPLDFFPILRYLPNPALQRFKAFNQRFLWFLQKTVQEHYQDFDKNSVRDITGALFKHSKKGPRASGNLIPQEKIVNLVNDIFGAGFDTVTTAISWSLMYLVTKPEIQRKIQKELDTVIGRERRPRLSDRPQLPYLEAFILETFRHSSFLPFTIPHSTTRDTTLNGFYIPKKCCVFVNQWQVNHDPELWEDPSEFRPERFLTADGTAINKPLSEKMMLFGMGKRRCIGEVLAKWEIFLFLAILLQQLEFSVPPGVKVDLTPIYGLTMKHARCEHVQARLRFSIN

Experiment [3] in a line: NFAT Signaling Pathway (AID 444).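 Also: carbachol stimulus at about its EC50 of 1 µM final; % is scaled to controls: 0 for no effect and ±100 for the full control effect.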 Conditions: Jurkat NFAT-bla M1, carbachol, beta-lactamase ratio, 5 h. An outline of the steps:
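Jurkat cells carrying an NFAT-driven β-lactamase reporter and co-transfected muscarinic M1 receptor were treated with compound plus carbachol (1 uM final, an EC50 level) for 5 h at 37 °C. CCF4 loading followed for 1 h at RT; 460/530 nm ratio gave %activity.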

A short description of experiment [4]: Stat Signaling Pathway (AID 446).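 Also: ME-180 cervical cancer cells given 40 pM IL-6 alongside compound; SIE-controlled beta-lactamase reporter measured as 460/530 nm FRET emission ratio; % is scaled to controls: 0 for no effect and ±100 for the full control effect.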 Conditions: ME-180 (cervical carcinoma) SIE beta-lactamase reporter, IL-6 stimulated, 5 h; at 17.2 µM (top of the series). An outline of the steps: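 Compound effects on IL-6-induced STAT reporter activity were measured in ME-180 cells. After overnight culture, cells were co-treated with 40 pM IL-6 for 5 hrs before beta-lactamase substrate loading at room temperature.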

The target of experiment [5] is Mitogen-activated protein kinase 10 (Mus musculus) (UniProt Q61831). Description: JNK3 AlphaScreen Assay (AID 530).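 Also: kinase came from lysate of stimulated human HepG2 cells; signal reports phosphorylation of biotinylated GST-cJun 1-79 at Ser73 with 10 µM ATP; % is scaled to controls: 0 for no effect and ±100 for the full control effect.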 The settings on record: JNK3 lysate, c-Jun phosphorylation; series mostly up to 25.6 µM. An outline of the steps:
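Phosphorylation of biotinylated GST-cJun(1-79) at Ser73 is measured by AlphaScreen proximity luminescence. Enzyme is JNK3 in HepG2 lysates activated with interleukin-1beta and tumor necrosis factor alpha; ATP is 10 uM final.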
In general terms: Alpha assays give light when donor and acceptor beads are brought close together.

Experiment [6] in a line: Cell Viability - BJ (AID 421; calls by dose curve;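 also: potency is read from the fitted curve at half-maximal effect; cells exposed to compound for 40 hours at 37 °C before readout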). The settings on record: BJ fibroblast viability, qHTS. An outline of the steps:
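Luminescent ATP signal (CellTiter-Glo, 20 min at room temperature) served as the read-out of viable BJ cells after 40 hours of compound treatment. Responses were scaled between DMSO and 100 uM tamoxifen, and AC50 values were obtained by Hill modeling.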
For orientation: qHTS replaces the single test concentration by a dilution series.

Experiment [7] in a line: Cell Viability - Jurkat (AID 426;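 active = dose-dependent loss of cell ATP signal giving a full or clear fitted curve, ranked by lower potency value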;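 also: potency is read from the fitted curve at half-maximal effect; cells exposed to compound for 40 hours at 37 °C before ATP read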). Conditions: qHTS. An outline of the steps: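 Cells of the human T-cell leukemia line Jurkat (E6-1) are seeded at 5000 per well, treated with compound across a concentration range for 40 hours at 37 °C, then lysed with CellTiter-Glo; luminescence reports ATP.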
Experiment [8] in a line: Cell Viability - Hek293 (AID 427;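 active = compounds whose dose-response curve shows a full or clear partial loss of cell viability, called from curve shape rather than a numeric limit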;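 also: potency is read from the fitted curve at half-maximal effect; cells exposed to compound for 40 hours at 37 °C before reading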). The settings on record: qHTS. An outline of the steps:
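Luminescent ATP read-out (CellTiter-Glo, 20 min RT) after 40 hr compound exposure at 37 °C in complete medium. Signal normalized to DMSO (basal) and 100 uM tamoxifen (100% inhibition); concentration-response fitted with the standard Hill equation to give AC50.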

Experiment [9] can be described thus: Cell Viability - HepG2 (AID 433; calls by dose curve;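 also: potency is read from the fitted curve at half-maximal effect; potency for ATP loss meaning cytotoxicity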). Conditions: qHTS. An outline of the steps:
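ATP luminescence (CellTiter-Glo) after 40 h compound exposure, 37 °C, HepG2, 1500 cells/well, complete medium. Normalized: DMSO = basal, 100 uM tamoxifen = 100% inhibition. AC50 via standard Hill equation.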

Experiment [10] in a line: Cell Viability - N2a (AID 540; active = well fitted curve in the direction sought with a large enough effect; an effect the other way counts as inactive or inconclusive; also: potency is read from the fitted curve at half-maximal effect; nearly all actives have a fitted effect of over 45% in size). The settings on record: N2a mouse neuroblastoma cell viability; activity change, negative = cytotoxicity: at 92.2 µM (top of the series). An outline of the steps:
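Cytotoxicity was scored as loss of cellular ATP in N2a cells, a mouse neuroblastoma line. Compounds are applied in a qHTS concentration series for 40 hr at 37 °C.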

Experiment [11] in a line: Cell Viability - HUV-EC-C (AID 542; active = well fitted curve in the direction sought with a large enough effect; an effect the other way counts as inactive or inconclusive; also: potency is read from the fitted curve at half-maximal effect; nearly all actives have a fitted effect of over 35% in size). The settings on record: HUV-EC-C endothelial cell viability, qHTS; series mostly up to 92.2 µM. An outline of the steps:
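Cells were seeded at 1000 per well and incubated 5 hr at 37 °C before compound addition. After 40 hr at 37 °C, CellTiter-Glo reagent was added for 20 min and luminescence read. AC50 values came from Hill-equation modelling.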

A short description of experiment [12]: Cell Viability - H-4-II-E (AID 543; active = well fitted curve in the direction sought with a large enough effect; an effect the other way counts as inactive or inconclusive; also: potency is read from the fitted curve at half-maximal effect; nearly all actives have a fitted effect of over 35% in size). The settings on record: H-4-II-E rat hepatoma viability; series mostly up to 92.2 µM. An outline of the steps: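 Cells seeded at 1500 per well and rested 5 hr; compounds added; 40 hr incubation at 37 °C; CellTiter-Glo added, 20 min at room temperature; luminescence read. Hill-equation fits gave AC50.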
Experiment [13] in a line: Cell Viability - MRC5 (AID 434; calls by dose curve;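 also: potency is read from the fitted curve at half-maximal effect; potency reflects cytotoxicity seen as loss of intracellular ATP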). The settings on record: MRC5 lung fibroblast viability, qHTS. An outline of the steps: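 Decrease in intracellular ATP, quantified by luciferase light output, reflects compound toxicity toward MRC5 cells exposed for 40 hr in complete culture medium. Concentration-response curves, scaled between DMSO and 100 uM tamoxifen, gave AC50 values.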

Experiment [14] concerns the target Glucocorticoid receptor (Homo sapiens) (UniProt P04150). Description: GR-GFP Redistribution (AID 450;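 active = compounds whose dose series gives a full or clear partial fitted curve of increased nuclear translocation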; also: potency is read from the fitted curve at half-maximal effect). Conditions: U2OS GR-GFP nuclear translocation, laser cytometry, 2 h.
Experiment [15] can be described thus: Cell Viability - NIH 3T3 (AID 541; active = well fitted curve in the direction sought with a large enough effect; an effect the other way counts as inactive or inconclusive; also: potency is read from the fitted curve at half-maximal effect; nearly all actives have a fitted effect of over 25% in size). The settings on record: NIH 3T3 cell viability, qHTS; activity change, negative = cytotoxicity: at 92.2 µM (top of the series). An outline of the steps:
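Cells seeded at 1000/well, rested 5 hr at 37 °C, then dosed and incubated 40 hr at 37 °C. CellTiter-Glo added, 20 min room temperature, luminescence read. AC50 by Hill fit.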

Experiment [16] can be described thus: Cell Viability - SH-SY5Y (AID 544; active = well fitted curve in the direction sought with a large enough effect; an effect the other way counts as inactive or inconclusive; also: potency is read from the fitted curve at half-maximal effect; nearly all actives have a fitted effect of over 55% in size). Conditions: SH-SY5Y neuroblastoma cell viability; viability change, negative = cytotoxic: at 92.2 µM (top of the series). An outline of the steps: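 Cells were plated at 1500 per well and allowed 5 hr at 37 °C. Compounds were added across a concentration range and incubated 40 hr at 37 °C. CellTiter-Glo was added for 20 min at room temperature before luminescence reading.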

The target in experiment [17] is Lysosomal acid glucosylceramidase (Homo sapiens) (UniProt P04062). Description: Glucocerebrosidase-p2 (AID 348; in the data active = potency below about 10 µM; also: potency is read from the fitted curve at half-maximal effect). The settings on record: purified GBA, blue fluorogenic substrate, 40 min. An outline of the steps:
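Normal human glucocerebrosidase (0.2 nM) with blue fluorogenic substrate (80 uM final) in citrate/phosphate pH 5.9 with 10mM sodium taurocholate, 0.01% tween-20; 40 min RT, NaOH/glycine stop; fluorescence Ex 365/Em 440; AC50 from a titration from 0.6 nM upwards.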

Where “and” joins values, the source holds several entries; their conditions need not be identical. Identical values can stand only once. A number with no mark means an inactive call. Results filed as inconclusive are left out. Calls of active or inactive are those of the source. Unless noted, calls follow the shape of the dose curve; as a rule, active = well fitted curve in either direction with a large enough effect (not every such curve was filed as active); inconclusive = small, poorly fitted or top-dose-only effect, or another doubt; inactive = flat fitted curve, though single readings scatter.

Chain of Glucocorticoid receptor (Homo sapiens) (P04150 whole entry, looked up): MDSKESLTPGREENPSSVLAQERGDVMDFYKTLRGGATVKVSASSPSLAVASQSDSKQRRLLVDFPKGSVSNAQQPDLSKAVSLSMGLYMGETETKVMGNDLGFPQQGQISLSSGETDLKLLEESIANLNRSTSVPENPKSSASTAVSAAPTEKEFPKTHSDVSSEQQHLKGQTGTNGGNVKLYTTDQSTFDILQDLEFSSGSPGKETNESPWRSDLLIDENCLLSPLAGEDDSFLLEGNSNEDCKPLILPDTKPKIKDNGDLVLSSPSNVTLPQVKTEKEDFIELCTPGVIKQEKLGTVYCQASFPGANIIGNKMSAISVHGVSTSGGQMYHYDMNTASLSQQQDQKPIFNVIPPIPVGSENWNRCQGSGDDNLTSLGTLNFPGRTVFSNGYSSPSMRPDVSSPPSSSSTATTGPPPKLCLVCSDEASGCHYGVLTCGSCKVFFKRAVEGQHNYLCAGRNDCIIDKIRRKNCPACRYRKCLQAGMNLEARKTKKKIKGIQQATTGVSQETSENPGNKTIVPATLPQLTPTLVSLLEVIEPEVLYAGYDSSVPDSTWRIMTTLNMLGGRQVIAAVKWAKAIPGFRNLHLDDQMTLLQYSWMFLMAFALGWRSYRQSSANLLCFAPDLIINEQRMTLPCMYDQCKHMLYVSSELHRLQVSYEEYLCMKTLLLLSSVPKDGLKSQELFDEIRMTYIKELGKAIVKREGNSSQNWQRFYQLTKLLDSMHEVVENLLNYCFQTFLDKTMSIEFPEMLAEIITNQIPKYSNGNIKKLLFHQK
Chain of Lysosomal acid glucosylceramidase (Homo sapiens) (P04062 whole entry, looked up): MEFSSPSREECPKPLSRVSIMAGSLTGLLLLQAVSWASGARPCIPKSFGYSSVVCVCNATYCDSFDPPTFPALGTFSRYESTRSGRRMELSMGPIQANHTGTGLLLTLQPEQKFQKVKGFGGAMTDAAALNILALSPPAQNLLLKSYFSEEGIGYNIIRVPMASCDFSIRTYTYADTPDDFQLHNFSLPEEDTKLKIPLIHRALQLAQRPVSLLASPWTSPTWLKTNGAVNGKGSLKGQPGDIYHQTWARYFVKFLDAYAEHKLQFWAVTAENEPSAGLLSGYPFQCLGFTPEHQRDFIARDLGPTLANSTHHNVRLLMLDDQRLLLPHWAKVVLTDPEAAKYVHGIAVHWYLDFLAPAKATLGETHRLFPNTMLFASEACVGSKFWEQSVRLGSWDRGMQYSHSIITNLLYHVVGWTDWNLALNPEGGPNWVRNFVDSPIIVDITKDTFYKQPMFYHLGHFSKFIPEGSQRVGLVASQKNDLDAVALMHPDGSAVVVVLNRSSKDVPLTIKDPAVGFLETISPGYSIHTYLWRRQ

As to `C[C@H]1[C@H](NC(=O)/C(=N/OC(C)(C)C(=O)O)c2csc(N)n2)C(=O)N1S(=O)(=O)O` (stereo in doubt), the activity change, negative = inhibition in [1] (at 17.2 µM (top of the series)) was 1.44%; in experiment [3] (at 17.2 µM (top of the series)), 3.56%. Also, the Potency result in experiment [2] was “inactive”. In addition, the activity, negative = inhibition in [4] is 8.78%. Moreover, the molecule was classed as inactive in experiment [5].
Take `Oc1c(Cl)cc(Cl)cc1Sc1cc(Cl)cc(Cl)c1O`: the activity change, negative = inhibition was -12.3% in [1] (at 17.2 µM (top of the series)) and -126% (active) in [3] (at 17.2 µM (top of the series)). Also, the Potency in [6] was above 92 µM; in experiment [7], 47.8 µM (active); in experiment [8], 36.2 µM (active); in experiment [9], 27.9 µM (active); in experiment [10], 31.6 µM (active); in experiment [11], 20 µM (active). The Potency in [12] is 31.6 µM (active). The activity, negative = inhibition in experiment [4] is -99.1% (active). Also, in [5], the outcome was inactive.
On to `CCN(CCCCOC(=O)c1ccc(OC)c(OC)c1)C(C)Cc1ccc(OC)cc1` (stereo not drawn), for which the results for the activity change, negative = inhibition in experiment [1] (at 17.2 µM (top of the series)) and in experiment [3] (at 17.2 µM (top of the series)) were -6.87% and -93.3% (active), respectively.
Regarding `Cc1cc(=O)n(-c2ccccc2)n1C`, the activity change, negative = inhibition in [1] (at 17.2 µM (top of the series)) was 3.67%; in experiment [3] (at 17.2 µM (top of the series)), -2.45%. Besides, the Potency result in [2] is “inactive”. Also, the activity, negative = inhibition in experiment [4] was 10.3%. For the same molecule, in experiment [5], the molecule was classed as inactive.
In the case of `CCOC(=O)n1ccn(C)c1=S`, the activity change, negative = inhibition in [1] (at 17.2 µM (top of the series)) was 13.2%; in experiment [3] (at 17.2 µM (top of the series)) it was -13.3%. Moreover, the Potency in [2] is 12.6 µM (active). For the same molecule, in experiment [4], the activity, negative = inhibition is 4.14%. Also, the molecule was called inactive in experiment [5].
Regarding `Oc1ccc(O)cc1`, the activity change, negative = inhibition is -22.8% in experiment [1] (at 38 µM (top of the series)) and -5.74% in experiment [3] (at 38 µM (top of the series)). In addition, the Potency entry in [2] is “inactive”. Also, the Potency in [6] was above 92 µM; in experiment [7], 4.41 µM (active); in experiment [9] it was above 92 µM; in experiment [13], above 92 µM; in [14] it was above 46 µM; in experiment [10], 20 µM (active). The Potency in experiment [15] was 20 µM (active); in [11], 39.8 µM (active); in [12] it was 79.4 µM (active); in experiment [16], 3.16 µM (active). Further, the outcome in experiment [5] was inactive.
On to `CCN(CC)C(=O)N1CCN(C)CC1`, for which the activity change, negative = inhibition in experiment [1] (at 17.2 µM (top of the series)) is 1.31%; in experiment [3] (at 17.2 µM (top of the series)), -7.87%. The Potency result in experiment [2] is “inactive”. Moreover, the Potency in [14] was above 20.6 µM. Further, the molecule was classed as inactive in [5].
As for `CN1CCN(CCCN2c3ccccc3Sc3ccc(S(=O)(=O)N(C)C)cc32)CC1`, the activity change, negative = inhibition in [1] (at 17.2 µM (top of the series)) is 16.8%. Moreover, the Potency in experiment [2] was 12.6 µM (active). Moreover, in experiment [4], the activity, negative = inhibition was 5.77%. The molecule was classed as inactive in experiment [5].
On to `OC(CCN1CCCCC1)(c1ccccc1)c1ccccc1`, for which the Potency in experiment [17] was above 11.4 µM. For the same molecule, the activity change, negative = inhibition in [1] (at 7.69 µM (top of the series)) was -3.31%; in experiment [1] (at 17.2 µM (top of the series)), 7.98% and -4.16%; in experiment [3] (at 7.69 µM (top of the series)), -73.6% (active); in [3] (at 17.2 µM (top of the series)) it was -42.4% (active) and -77.8% (active). Moreover, in experiment [2], the Potency entry is “inactive”. Also, the outcome in [5] was inactive.
